IFI data for 103 compounds are collected here from ChEMBL document CHEMBL1157539, “Thousands of chemical starting points for antimalarial lead identification” (Nature, 2010).

In all, about 13,000 compounds were measured (“IFI”: median about 4, highest 2% from about 17 on). The full list was thinned out, with the highest values kept by preference.

The nature of this test: GSK_TCMDC: Inhibition Frequency Index (IFI). The number of non-kinase HTS assays where a compound showed > 50 % inhibition, expressed as a percentage of the number of such assays in which the compound was tested. Format: functional.
Consider `CCOC(=O)C(CO)NC(=O)c1ccc([N+](=O)[O-])o1` (stereo not drawn), for which the IFI worked out at 1.41%.
`CNCc1cccc2nc(-c3ccc(Cc4cc(Cl)ccc4OCC(C)C)o3)[nH]c12` registered an IFI of 16.7%.
With `CCOC(=O)c1c(-c2ccccc2)nc2c(sc3ccccc32)c1O`, the IFI was determined as 1.48%.
In turn, `Cc1cccc2nc(-c3ccc(-c4ccc(CN5CC(C)OC(C)C5)cc4)cc3)[nH]c12` (stereo not drawn) registered an IFI of 6.94%.
In the case of `O=C(Nc1ccc(Cl)c(Cl)c1)Nc1ccccc1N1CCNCC1` it was 15%.
Turning to `Cc1cc(OCCCn2ccnc2)ccc1-c1csc(/N=C(\N)NCc2ccccc2)n1`, the IFI is 5%.
`N#Cc1ccc(N2CCN(Cc3ccc(-c4ccc(-c5nc6cc(C(F)(F)F)ccc6[nH]5)cc4)cc3)CC2)nc1` displayed an IFI of 3.96%.
The compound `CCCCOc1c(CCNCCCCNCCc2cc(OC)c3ccccc3c2OCCCC)cc(OC)c2ccccc12` gave an IFI of 15%.
To `CC(C)(C)c1cc([N+](=O)[O-])cc(C(=O)Nc2ccccc2C(F)(F)F)c1O` belongs 22.7%; to `COc1ccc(CCNCCCCCCNCCc2ccccc2Cl)cc1OC`, 2.88%.
The compound `NC1=NC2(CCCCC2)N(OCCCCCCc2ccccc2)C(N)=N1` registered an IFI of 23.9%.
Compound `O=C(NCC1Cc2cc(Oc3ccccc3)ccc2O1)c1ccc([N+](=O)[O-])o1` (stereo not drawn) displayed an IFI of 17.9%.
As for `COc1ccc(NC(=O)Nc2ccc(C)c(-c3ccc(C(=O)NCCN4CCCC4)cc3)c2)cc1`, the IFI turned out to be 0%.
With `O=C(NC1CCN(Cc2ccc(F)cc2)CC1)c1ccc(-c2cccc(C(F)(F)F)c2)s1`, the IFI is 24.6%.
For the compound `COc1cc([N+](=O)[O-])ccc1NC(=O)c1cc(Cl)ccc1O`, the IFI turned out to be 35.6%.
In the case of `O=[N+]([O-])c1ccc2nc(Nc3cccc(C(F)(F)F)c3)c(Nc3cccc(C(F)(F)F)c3)nc2c1` it was 5.88%; in that of `CCOc1ccc2nc3cc(N)ccc3c(N)c2c1`, 2.08%.
Take `Oc1ccc(CCNc2nc(NCCOc3ccccc3-c3ccccc3)nc(N3CCNCC3)n2)cc1`: the IFI was 20%.
As for `c1ccc2c(c1)cc(CNCCCN1CCN(CCCNCc3cc4ccccc4c4ccccc34)CC1)c1ccccc12`, the IFI was 19.4%.
`C#CCCOc1ccc2ccccc2c1CNCCCCCCNCc1c(OCCC#C)ccc2ccccc12` came in with an IFI of 12.8%.
In the case of `CC(C)(C)c1ccc(CN2CCC(CNC(=O)c3cc(-c4cccc(Cl)c4)cs3)C2)cc1` (stereo not drawn) it was 12.2%; in that of `Cc1c(Cl)cccc1S(=O)(=O)Nc1cccc(CCN2CCC(N3CCCCC3)CC2)c1`, 14.3%.
`COc1ccc(-c2nc3cccnc3n2CC(=O)Nc2c(C)cc(C)cc2C)c(OC)c1` registered an IFI of 5.56%.
For `COc1ccc2nc(C)cc(NCc3cccc4ccccc34)c2c1`, the IFI came to 1.46%.
To `CCC(C)c1ccc(NC(=O)C(C)c2ccc([N+](=O)[O-])cc2)cc1` (stereo not drawn) belongs 23.7%; to `O=C(Oc1ccc(Cl)cc1C(=O)Nc1ccc([N+](=O)[O-])cc1Cl)c1ccccc1`, 22.4%; to `O=C(Nc1cccc(C(F)(F)F)c1)Nc1ccc(Cl)c(Cl)c1`, 16.1%.
Regarding `CS(=O)(=O)c1ccc2c(c1)CCN(CCC1CCC(NC(=O)c3cc4cccc(Br)c4[nH]3)CC1)CC2` (stereo not drawn), the IFI stood at 7.59%.
As to `O=C(Nc1cccc(F)c1)NC1CCN(CCCCCNC(=O)C2CC2c2ccc(Cl)c(Cl)c2)CC1` (stereo not drawn), the IFI came out at 11.5%.
In the case of `CC(C)Oc1cc(-c2ccc(S(C)(=O)=O)cc2)nc(N(Cc2cccc(F)c2F)Cc2cccc(F)c2F)n1`, the IFI is 0%.
Consider `COc1ccc(CCNCCCCCCNCCc2cccc([N+](=O)[O-])c2)cc1OC`, for which the IFI worked out at 0%.
`Oc1ccc(CCNc2nc(NCCCOc3ccccc3-c3ccncc3)nc(N3CCNCC3)n2)cc1` registered an IFI of 1.72%.
`Fc1ccccc1C=NNc1ccnc2cc(Cl)ccc12` registered an IFI of 1.48%.
`CC(C)NCc1ccc(-c2ccc(NC(=O)c3cccc(C#N)c3)cc2)cc1`: the IFI was found to be 8.16%.
Turning to `C/C=C/COc1ccc2ccccc2c1CNCCCCCCCCNCc1c(OC/C=C/C)ccc2ccccc12`, the IFI worked out at 16.6%.
`CN1CCN(S(=O)(=O)c2cccc(Nc3nccc(N(C)c4ccc5c(c4)nc(NC(=O)c4cccs4)n5C)n3)c2)CC1` came in with an IFI of 2.26%.
The compound `CCCN(CCC)C(=O)c1cc(C(=O)N[C@@H](Cc2ccccc2)[C@H](O)CNC(C)(C)c2cccc(OC)c2)cc(N2CCCCS2(=O)=O)c1` yielded an IFI of 3.62%.
`O=C(NCCCCN1CCC(c2ccc3c(c2OCCCO)CCCC3)CC1)c1ccc(-c2ccc(C(F)(F)F)cc2)c(CO)c1` showed an IFI of 10.1%.
The compound `CCCCCCCN(CCCCCCC)CCCC(=O)Nc1ccnc2ccc(OC)cc12` registered an IFI of 7.87%.
Compound `O=C(NC1CCN(CCCc2ccccc2)CC1)c1ccc(-c2cccc(C(F)(F)F)c2)s1` had an IFI of 17.2%.
Regarding `COc1ccc(Cc2cccc(C(C(=O)NCc3cc(Cl)cc(Cl)c3)N3CCN(C)CC3)c2)cc1` (stereo not drawn), the IFI is 7.75%.
`CN1CCCC(CN2CCN(Cc3cccc(-c4cccc(-c5nc6ccccc6[nH]5)c4)c3)CC2)C1` (stereo not drawn) gave an IFI of 7.04%.
Regarding `OCC1CCN(Cc2ccc(-c3ccc(-c4nc5cc(F)ccc5[nH]4)cc3)cc2)CC1`, the IFI came out at 2.94%.
As for `Cc1nc(C)c(-c2ccc(C(F)(F)F)cc2)c(O)c1Br`, the IFI stood at 0%.
With `COc1ccccc1CCNc1nc(C)cc(N[C@@H](Cc2ccccc2)C(=O)NCc2cccs2)n1`, the IFI turned out to be 9.76%.
Compound `CCOC(=O)c1cc(C(=O)NCCCCN2CCC(c3cn(C)c4ccccc34)CC2)ccc1-c1ccc(C(F)(F)F)cc1` displayed an IFI of 5.31%.
With `Nc1c(I)cc(C(=O)Nc2ccc3nc4c(c(N)c3c2)CCCC4)cc1I`, the IFI amounted to 22.8%.
Take `CCOc1cc(CNCCCCCCNCc2cc(OCC)c(OCC)c3ccccc23)c2ccccc2c1OCC`: the IFI is 18.8%.
To `Cc1cc2nc(-c3ccc(/C=C/C(=O)NC4CCN(Cc5ccccc5)CC4)cc3)[nH]c2cc1C` belongs 3.76%; to `CCc1c(C(=O)NC2CCC(N3CCC(c4ccccc4C)CC3)CC2)[nH]c2ccc(Br)cc12` (stereo not drawn), 15.8%; to `CCCc1cc(=O)[nH]c(-n2nc(C)cc2NC(=O)CC(c2ccccc2)c2ccccc2)n1`, 12.2%.
In turn, `COc1ccc(Nc2nccc(NCC(O)c3cccc(C(F)(F)F)c3)n2)cc1` (stereo not drawn) registered an IFI of 15.3%.
Turning to `C=CCN(C(=O)c1ccc(Cl)c([N+](=O)[O-])c1)c1nc(-c2ccccc2)cs1`, the IFI worked out at 3.39%.
`Clc1cc(Br)ccc1-c1ccc(CNCC2CCNCC2)o1` registered an IFI of 26.3%.
In the case of `N=C(/N=C(/NCCCCCCN/C(=N\C(=N)Nc1ccc(Cl)cc1)N1CCCCC1)N1CCCCC1)Nc1ccc(Cl)cc1` it was 10.9%; in that of `COc1cccc(NC(=O)Cn2c(C)c(C#N)c3ccccc32)c1`, 0%.
Regarding `CC(CCCCC(=O)Nc1ccc(CC(C)NCCc2cccc(Cl)c2)cc1)NCCc1cccc(Cl)c1` (stereo not drawn), the IFI turned out to be 4.29%.
`CCn1c(Sc2ccc([N+](=O)[O-])c(C#N)c2)nnc1-c1ccc(Cl)cc1`: the IFI stood at 3.4%.
Consider `Cc1cc(=NN=Cc2cccc(Cl)c2)c2ccc(F)cc2[nH]1`, for which the IFI turned out to be 1.49%.
Consider `NC(=O)C1CCN(Cc2ccc(-c3cccc(-c4nc5cc(F)ccc5[nH]4)c3)cc2)CC1`, for which the IFI is 0%.
In the case of `CN(C)CC(=O)Nc1ccc(Nc2nccc(NCC(O)c3ccccc3)n2)cc1` (stereo not drawn) it was 2.94%; in that of `COc1cc(NCCCCNc2ccc(Cl)c(Cl)c2)nc2ccccc12`, 26.5%.
To `O=C(NCCCCN1CCC(c2ccc(-c3ccco3)cc2)CC1)c1ccc(NC(=O)c2ccc(Cl)cc2)cc1` belongs 5.98%; to `NC(=O)C1CCN(Cc2ccc(-c3ccc(-c4nc5cc(F)ccc5[nH]4)cc3)cc2)CC1`, 4.72%; to `CN(C)/C(=N/C(=N)NCc1ccc(Cl)c(Cl)c1)NCCCCCCN/C(=N\C(=N)NCc1ccc(Cl)c(Cl)c1)N(C)C`, 11.8%.
As for `Oc1ccc(CCNc2nc(NCCCOc3ccccc3-c3cccc(C(F)(F)F)c3)nc(N3CCNCC3)n2)cc1`, the IFI was 10.5%.
In turn, `COc1ccc(CNCc2cccc(-c3ccc(-c4nc5ccccc5[nH]4)s3)c2)cc1` registered an IFI of 7.69%.
`CCn1c(-c2nonc2N)nc2c(-c3cccc(Cl)c3)ncc(OCCCNCCc3c[nH]cn3)c21` showed an IFI of 7.69%.
As for `CC(C)N1CCN(C(CN2CCN(CCCOc3ccc(-c4ccccc4)cc3)CC2)c2ccc(F)cc2)CC1` (stereo not drawn), the IFI came to 20.3%.
For the compound `Cc1ccc(NC(=O)c2ccc(Cl)c(Cl)c2)cc1-c1ccc(C(=O)Nc2ccncc2)cc1`, the IFI amounted to 8.82%.
In turn, `CCc1cn(CCOC)c2ccc(C(=O)N[C@@H](Cc3ccccc3)[C@H](O)CNC(C)(C)CCCC(C)C)cc12` displayed an IFI of 5.07%.
For `O=c1cc(NCCCNCc2cn(S(=O)(=O)c3ccccc3)c3ccccc23)[nH]c2ccccc12`, the IFI was 5.88%.
As for `Nc1cc(/C=C/c2ccc([N+](=O)[O-])s2)nc2ccccc12`, the IFI came out at 19.2%.
Consider `COc1ccc(Nc2nccc(-c3ccc4c(-c5ccsc5)cnc(N)c4c3)n2)cc1`, for which the IFI is 2.13%.
Compound `COc1ccc2ccccc2c1CCCCN1CCN(CC(c2ccc(F)cc2)N2CCC2)CC1` (stereo not drawn) registered an IFI of 18.4%.
Consider `CCOc1ccc(CNCCCCCCNCc2ccc(OCC)c3ccccc23)c2ccccc12`, for which the IFI turned out to be 15.4%.
To `CS(=O)(=O)NCCCNCc1ccc(-c2ccc(-c3nc4cc(C(F)(F)F)ccc4[nH]3)s2)cc1` belongs 4.95%; to `CC(C)(C)CCN1CCC(CNC(=O)c2cc(-c3cccc(C(F)(F)F)c3)cs2)C1` (stereo not drawn), 10%; to `COc1cc(NCCCNC(=O)c2ccc(Cl)c(Cl)c2)nc2ccccc12`, 12.5%.
`COc1ccc2c(=NN=Cc3ccccc3Cl)cc(C)[nH]c2c1` showed an IFI of 3.65%.
Take `COc1ccc(CCN(C)CCCCc2ccc(NC(=O)c3cccc4c(=O)c5cc(F)ccc5sc34)cc2)cc1OC`: the IFI is 10%.
For `C[C@@H](C(N)=O)N1CCCCC1c1ccc(OCc2cccc(F)c2)cc1` (stereo partly drawn), the IFI came out at 33.8%.
With `CCN(CC)CCCNc1ncc2c(-c3ccc(NC(=O)Nc4cc(C(F)(F)F)ccc4F)cc3)nn(C)c2n1`, the IFI came to 10.8%.
Compound `CC(C)N1CCN(C(CN2CCN(CCCOc3cccc(F)c3)CC2)c2ccc(F)cc2)CC1` (stereo not drawn) displayed an IFI of 6.2%.
Compound `Cc1cccc2nc(-c3ccc(-c4cccc(CNCCN5CCNCC5)c4)cc3)[nH]c12` came in with an IFI of 6.93%.
As for `Cc1ccc2nc(C)n(C3CCN(C(=O)Cc4ccc(F)c(F)c4)CC3)c2c1`, the IFI was found to be 0%.
In turn, `COc1ccc2c(=NN=Cc3ccc(OC)c4ccccc34)cc(C)[nH]c2c1` came in with an IFI of 2.14%.
Regarding `CN(C)c1ccc(CN2CCC(NC(=O)c3ccc(-c4cccc(C(F)(F)F)c4)s3)CC2)cc1`, the IFI came out at 17.2%.
In the case of `O=C(Nc1ccc(-c2nc3ccccc3[nH]2)cc1)c1ccc(N2CCCC2)c([N+](=O)[O-])c1` it was 0.99%; in that of `O=C(NCCc1ccccc1)[C@H](Cc1ccccc1)Nc1ccnc(NCC2CCCCC2)n1`, 20.4%.
In the case of `COc1ccc2nc3cc(Cl)ccc3c(Nc3ccc(O)c(CNC(C)C)c3)c2c1`, the IFI stood at 7.64%.
To `CCc1c(C)nc(-n2nc(C)cc2NC(=O)C(CC)c2ccccc2)[nH]c1=O` (stereo not drawn) belongs 11.8%; to `CCCc1cc(C(C)=O)ccc1OCCCON1C(=N)N=C(N)NC1(C)C`, 3.68%; to `O=C(/C=C/c1ccc(Cl)c(Cl)c1)NCCCCCCN1CCN(C(=O)Nc2ccc(C(F)(F)F)cc2)CC1`, 7.03%.
With `O=C(/C=C/c1ccc(Cl)c(Cl)c1)NCCCCCN1CCCC(CNC(=O)Nc2ccc(C(F)(F)F)cc2)C1` (stereo not drawn), the IFI was 17.7%.
`C#CCNCc1ccc(-c2ccc(-c3nc4cc(C(F)(F)F)ccc4[nH]3)s2)cc1`: the IFI worked out at 8.82%.
Compound `COc1ccc(NS(=O)(=O)c2ccc(C(=O)Nc3ccc(OC(F)(F)F)cc3)cc2)cc1N1CCN(CC2CC2)CC1` gave an IFI of 8.49%.
To `C=CCNC(CCCCC)c1ccc(OCCOc2ccc(C(CCCCC)NCC=C)cc2)cc1` (stereo not drawn) belongs 18.3%.
Regarding `c1ccc(CNCc2cccc(-c3ccc(-c4nc5ccccc5[nH]4)s3)c2)cc1`, the IFI turned out to be 3.92%.
In the case of `Cn1c(Nc2cc(C(C)(C)C)on2)nc2cc(Nc3ccnc(Nc4ccc(CS(C)(=O)=O)cc4)n3)ccc21` it was 0.95%; in that of `O=c1sn(-c2csc3ccccc23)c2ccccc12`, 18.5%.
`NCCCOc1cnc(-c2ccccc2)c2nc(-c3nonc3N)n(CCc3ccccc3)c12` yielded an IFI of 18.8%.
In the case of `CC(Cc1ccc(OCCN2CCN(c3cccc(Cl)c3)CC2)cc1)NCC(O)c1cccc(Cl)c1` (stereo not drawn) it was 16.4%.
